dFosB act = mouse delta FosB homodimer activation; 0.99% of 340,000 active; activation, % at 25 µM; purified delta FosB, TAMRA-CDK5 oligo fluorescence polarization; percent of positive-control signal above neutral wells; P13346;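 active = mean activation above about 17%, with every replicate also reaching it, limit read from the data, passing the limit was not always enough; inconclusive = only one of the two conditions met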
Target sequence (P13346 whole entry, looked up): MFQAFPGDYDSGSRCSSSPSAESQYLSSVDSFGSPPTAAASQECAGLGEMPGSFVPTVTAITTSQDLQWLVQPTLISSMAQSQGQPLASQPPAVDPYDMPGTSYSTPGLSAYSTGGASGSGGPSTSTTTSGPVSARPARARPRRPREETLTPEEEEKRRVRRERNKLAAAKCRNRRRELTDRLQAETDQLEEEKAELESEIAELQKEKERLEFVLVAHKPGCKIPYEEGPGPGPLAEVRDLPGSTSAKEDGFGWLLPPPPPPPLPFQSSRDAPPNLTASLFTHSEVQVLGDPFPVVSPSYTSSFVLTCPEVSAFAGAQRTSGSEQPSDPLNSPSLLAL
SMARCA2 activ = increases SMARCA2 function in MMTV reporter cells. activation, % at 9.1 µM. 1% of 370,000 active. MG213 cells, MMTV-luciferase reporter, dexamethasone, overnight. AID 652017; in the data active = activation above about 7.8%;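 also: 0% = vehicle wells and 100% = reference activator wells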
DYRK1A inh = inhibitors of rat Dyrk1A kinase. Q63470. ADP-Glo luminescence, NFATc1 peptide. inhibition, % at 12.5 µM. 0.43% of 310,000 active. AID 504441; in the data active = inhibition above about 50%;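 also: plate controls were vehicle with enzyme for no effect and no enzyme for full effect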
Rtt109 HAT inh = blocks Candida albicans Rtt109/Vps75 acetyltransferase activity; inhibition, % at 34.9 µM; purified Rtt109/Vps75, ThioGlo CoA-SH fluorescence, 4 h; 0.16% of 330,000 active; Q5AAJ8;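 active = inhibition of at least 50% in every replicate; inconclusive = best replicate reaches 50% inhibition but some replicates fall short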
Target sequence (Q5AAJ8 whole entry, looked up): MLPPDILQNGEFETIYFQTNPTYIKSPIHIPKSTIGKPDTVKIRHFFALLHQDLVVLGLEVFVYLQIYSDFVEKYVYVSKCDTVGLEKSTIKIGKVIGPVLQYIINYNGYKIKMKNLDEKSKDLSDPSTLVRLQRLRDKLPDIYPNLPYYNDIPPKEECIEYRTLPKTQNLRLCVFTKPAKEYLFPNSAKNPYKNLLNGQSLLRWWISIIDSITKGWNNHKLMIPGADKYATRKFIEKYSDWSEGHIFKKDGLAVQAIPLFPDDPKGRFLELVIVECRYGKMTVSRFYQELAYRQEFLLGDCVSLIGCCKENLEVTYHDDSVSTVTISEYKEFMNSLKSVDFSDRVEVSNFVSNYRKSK
CDK5 inh = blocks human CDK5/p35 kinase activity; Recombinant CDK5/p35, ADP-Glo luminescence, 60 min; inhibition, % at 10 µM; Q00535+Q15078; AID 488839; 0.01% of 330,000 active;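 active = highest replicate inhibition of at least 50% and at least 75% of replicates reaching 50%; inconclusive = only one of the two criteria met; inactive = both criteria failed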;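 also: plate controls were DMSO neutral control for no effect and GW8510 at 10 µM for full effect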
esBAF inh = SWI/SNF esBAF complex inhibition. mouse ES cells, Bmi1-luciferase knock-in reporter, 24 h; 100% = twice the neutral-well signal. reporter increase, % at 12.5 µM. 2% of 350,000 active. AID 602393; in the data active = activation above about 40%; inconclusive = no clear call, values can overlap the other calls;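 also: 0% = median of the plate's neutral control wells and 100% = double that signal; a rise in the Bmi1 reporter signal indicates esBAF inhibition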
esBAF Ring1 qPCR = confirmation of esBAF inhibitors: Ring1 de-repression in mouse ESCs; shares compounds with esBAF inh; mouse ESC E14, Ring1 mRNA RT-qPCR fold change; fold change at 33 µM; 550 tested, under 10 active; AID 743176;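 active = Ring1 gene expression raised more than 2-fold over untreated cells in both replicates at either tested dose; inconclusive = only one replicate above 2-fold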;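 also: Ring1 transcript normalised to actin housekeeping signal by TaqMan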
esBAF Fgf4 qPCR = confirmation of esBAF inhibitors: Fgf4 repression in mouse ESCs; Fgf4 expression fold change at 33 µM; mouse ESC E14, Fgf4 mRNA qPCR fold change; active compounds read low; shares compounds with esBAF inh; 4% of 550 active;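 active = Fgf4 expression under 0.8 fold of control in both repeat measurements at one or both tested doses; inconclusive = under 0.8 fold in just a single repeat measurement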;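 also: Fgf4 transcript normalised to actin in duplex TaqMan qPCR; cells exposed to compound for 24 h before lysis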
Bmi1 derepress = esBAF inhibition confirmed by Bmi1 de-repression; AID 743180; shares compounds with esBAF inh; fold change at 33 µM; 550 tested, under 10 active; mouse ESE14 ES cells, Bmi1 mRNA qPCR fold; active compounds read high;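 active = Bmi1 expression fold change above 6 at either tested concentration, seen in replicate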;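 also: higher fold means more Bmi1 de-repression and stronger esBAF inhibition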
A549 cytotox = A549 cell cytotoxicity. AID 743188. cell viability change % (negative = cytotoxic), % at 25 µM, hits read low. 550 tested, under 10 active. shares compounds with esBAF inh. plate reader; call rule not given here
HepG2 tox SP = cytotoxicity in HepG2 cells; shares compounds with esBAF inh; plate reader; active compounds read low; activity change, negative = inhibition, % at 25 µM; 4% of 550 active; AID 743189; in the data active = activity change below about -50%
HEK293 tox SP = cytotoxicity in HEK293 cells; 3% of 550 active; plate reader; activity change, negative = inhibition, % at 25 µM, hits read low; shares compounds with esBAF inh; AID 743190; in the data active = activity change below about -38%, passing the limit was not always enough
The depositor's hits bear a star; ? = inconclusive; . = no result given. An excerpt weighted towards active compounds, which were near 3.2% of everything screened.

SMILES	dFosB act	SMARCA2 activ	DYRK1A inh	Rtt109 HAT inh	CDK5 inh	esBAF inh	esBAF Ring1 qPCR	esBAF Fgf4 qPCR	Bmi1 derepress	A549 cytotox	HepG2 tox SP	HEK293 tox SP
C[C@@H]1CN([C@@H](C)CO)C(=O)c2cc(N(C)C)ccc2O[C@H]1CN(C)C(=O)NC1CCCCC1	.	.	.	.	.	0.4	.	.	.	.	.	.
CC(C)(C)[S@](=O)N1Cc2cc(C(=O)N3CCCCC3)nc(-c3cccc(-c4ccc(F)cc4)c3)c2[C@@H]1CCO	.	.	.	.	.	-0.9	.	.	.	.	.	.
CNc1cnc(-c2ccc(F)c(F)c2F)cn1	.	4.8	.	.	.	73.3*	1.08	0.963	1.49	-8.5	-17.4	-21.9
COc1ccc(NC(=O)Nc2ccc3c(c2)[C@H]2C[C@H](CC(=O)N(C)C)O[C@@H](CO)[C@H]2O3)cc1	.	.	.	.	.	3.6	.	.	.	.	.	.
CCCS(=O)(=O)N1CCC(C(=O)NC2CCC(C)CC2)CC1 (configuration not stated)	8.3	2.6	3.5	-5.4	1.1	55.6*	1.09	0.892	1.3	-7.9	-22.3	-7.0
C=CCn1c(NCc2ccc(OC)cc2O)nc2ccccc21	4.3	5.7	8.8	-10.7	0.1	60.6*	1.04	0.959	1.77	-4.6	-68.3*	-10.6
COc1ccc(OC)c(C(C(=O)NC2CCCCC2)N(C(=O)c2snc(C(N)=O)c2N)c2ccccc2OC)c1 (configuration not stated)	-1.0	-0.4	11.2	-3.6	-0.3	-3.2	.	.	.	.	.	.
Cc1nc(Nc2ccccc2)sc1C(=O)c1ccc(F)cc1	-17.2	0.1	2.8	-1.5	0.7	66.0*	1.1	0.876	1.47	7.4	-11.6	-0.3
COc1ccc(NC(=O)c2c(F)c(F)c(F)c(F)c2F)cc1Cl	1.7	-3.2	23.7	-18.0	-1.7	-3.4	.	.	.	.	.	.
COc1ccc(-c2ccc3c(c2)[C@@H]2[C@@H](CCN2S(=O)(=O)c2ccccc2F)[C@@H](CO)N3)cc1	.	.	.	.	.	-2.3	.	.	.	.	.	.
O=C(CSc1ccc(-c2cccnc2)nn1)N1CCCc2ccccc21	.	-1.3	.	.	.	.	.	.	.	.	.	.
COc1cc(C=O)c(Br)cc1OCc1ccc(C)cc1	-3.7	1.2	.	.	-0.3	81.4*	1.54	1.12	1.87	-5.1	2.7	-10.9
Cc1noc(C)c1NC(=O)Nc1cccc2c1O[C@H](CN(C)Cc1ccncc1)[C@@H](C)CN([C@H](C)CO)C2=O	.	.	.	.	.	1.1	.	.	.	.	.	.
Cc1cccc(-n2nnc(C(=O)Nc3ccc(F)cc3)c2N)c1	?	1.2	-1.8	.	0.3	62.3*	0.944	0.838	1.89	-4.1	-38.1	-11.1
CCCN1[C@@H]2c3ccc(-c4cccnc4)c(=O)n3C[C@H]1[C@H](CO)[C@H]2C(=O)NCCc1cn(C)cn1	.	.	.	.	.	-4.6	.	.	.	.	.	.
Nc1ccc(C#Cc2ccc3c(=O)c4ccccc4oc3c2)cc1	2.3	3.4	7.9	0.7	4.1	79.3*	0.848	0.562*	3.49	-14.0	-1.4	-10.9
COc1cc(/C=C/c2ccc(O)cc2)cc(OC)c1	-5.2	2.6	6.1	-2.6	0.4	60.6*	0.948	0.965	2.02	-3.9	-34.7	1.9
COc1ccc(NC(=O)N(C)C[C@@H]2Oc3c(NC(=O)c4cnccn4)cccc3C(=O)N([C@@H](C)CO)C[C@H]2C)cc1	.	.	.	.	.	1.8	.	.	.	.	.	.
C[C@@H]1CN([C@H](C)CO)C(=O)c2cc(N(C)C)ccc2O[C@@H](C)CCCCO[C@@H]1CN(C)C(=O)CCC(F)(F)F	.	.	.	.	.	2.5	.	.	.	.	.	.
CCc1sc(C(=O)Nc2ccc3nc(C)sc3c2)cc1C	-23.5	1.6	-1.6	-29.4	0.3	80.0*	1.09	0.61*	1.52	-5.0	15.3	-5.3
CC1CCN(c2oc(-c3cccc4ccccc34)nc2C#N)CC1	-10.1	-1.8	-10.3	1.0	1.0	67.1*	0.969	0.949	1.45	-1.2	-52.6*	-18.6
C[C@@H]1CCCCO[C@H](CN(C)C(=O)Nc2ccccc2)[C@H](C)CN([C@@H](C)CO)C(=O)c2cc(NC(=O)c3ccccc3)ccc2O1	.	.	.	.	.	2.3	.	.	.	.	.	.
Cn1c(/N=C(\N)c2ccccc2)nc2ccccc21	.	6.2	.	.	.	82.9*	1.19	0.871	1.65	-7.7	-5.1	-12.2
COc1ccc(NC(=O)c2csc3c2CCCC3)cc1	3.9	.	3.9	-14.5	-0.4	68.9*	0.942	0.974	1.46	-7.9	-50.6*	-21.3
C=CCNc1nc2cc(-c3ccccc3OC)sc2c(=O)n1C	.	3.9	.	.	.	58.6*	1.14	1.01	2.06	-10.7	-23.9	-5.0
SMILES	dFosB act	SMARCA2 activ	DYRK1A inh	Rtt109 HAT inh	CDK5 inh	esBAF inh	esBAF Ring1 qPCR	esBAF Fgf4 qPCR	Bmi1 derepress	A549 cytotox	HepG2 tox SP	HEK293 tox SP
Cn1cccc1C(=O)NC1CCCCCC1	-2.9	3.7	.	3.7	0.6	64.2*	1.06	0.8	1.47	-14.4	-49.3	-19.5
COc1ccccc1CNC(=O)C[C@H]1CC[C@H]2[C@@H](COC[C@H](O)CN2C(=O)Nc2ccc(Cl)cc2)O1	.	.	.	.	.	33.6	.	.	.	.	.	.
CCC1CCCCN1C(=O)c1ccc2nc(Cc3ccc(OC)cc3)oc2c1 (configuration not stated)	-10.7	5.3	-4.3	3.4	0.3	66.7*	1.05	1.17	0.914	7.1	-11.2	11.7
Cc1ccc(S(=O)(=O)N(C)C)cc1NC(=S)Nc1cccc2ccccc12	-15.0	0.2	3.6	1.4	1.2	4.1	.	.	.	.	.	.
COc1ccc(N2CCN(C(=O)c3ccc(Cn4c(=S)[nH]c5ccc(N6CCOCC6)cc5c4=O)cc3)CC2)cc1	-8.9	-1.6	3.7	2.0	0.6	68.3*	0.968	0.854	1.81	-10.4	-36.2	-9.5
CC(C)c1ccc(CNNC(=O)c2ccccc2)cc1	-3.8	3.9	-1.8	-3.6	0.9	69.8*	0.924	0.891	2.64	-6.5	6.3	-5.4
Cc1noc(C)c1S(=O)(=O)Nc1cccc2c1O[C@H](CN(C)Cc1ccc(Oc3ccccc3)cc1)[C@H](C)CN([C@@H](C)CO)C2=O	.	.	.	.	.	-1.3	.	.	.	.	.	.
O=C(NNCc1ccccc1)c1ccccc1	-2.9	0.7	-2.5	-0.5	0.9	-46.8	.	.	.	.	.	.
O=c1nc2c(O)cccn2c2c1c(=O)[nH]c1ccccc12	1.2	-4.3	35.4	-8.6	0.4	.	.	.	.	.	.	.

Compound activity deposited in PubChem by several laboratories.
